Test results: PubChem BioAssay
Activity calls are given as the source filed them. Unless noted, no rule for the calls is given here.

Columns and labels:
[1] = test system: Wnt5a (protein binding on small-molecule microarray); test: Wnt5a binders on small-molecule microarray, primary screen, biophysical, 635/667 nm fluorescence (AID 1142); details: 635 nm fluorescence, higher = more signal;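 also: fluorescence read at 667 nm with signal to noise per printed feature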
[2] = cell viability in Huh7 cells, primary screen, cytotoxicity control for HCV replication inhibitor project, CellTiter-Glo luminescence, basal, 48 h (AID 1143); details: Huh7 HCV replicon, higher = more signal, called active from +8 up or from −8 down;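 also: Huh7 hepatoma cells carrying a hepatitis C replication reporter with no stimulus; test concentration not given here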
[3] = P. aeruginosa biofilm formation inhibitors, primary screen, PAO1 strain, BacTiter-Glo luminescence, LB-PBS (AID 1144); details: 12 h, higher = more signal
[4] = CREB reporter modulators without forskolin, primary screen, cell-based, PC12, CRE-LacZ reporter, unstimulated (AID 1145); details: no forskolin, luminescence, 4.5 h, higher = more signal, called active from +8 up or from −8 down
[5] = CREB reporter modulators under forskolin, primary screen, cell-based, PC12, CRE-LacZ reporter, forskolin-stimulated (AID 1146); details: luminescence, 4.5 h, higher = more signal, called active from +8 up or from −8 down;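 also: PC12 cells with 6xCRE LacZ reporter stimulated by forskolin 10 µM; beta-galactosidase reporter signal reflecting CREB driven transcription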
[6] = target: Streptavidin (Streptomyces avidinii) (UniProt P22629); test: streptavidin binders on small-molecule microarray, primary screen, artefact control for SMM compound annotation, biophysical, 635/667 nm fluorescence (AID 1147); details: streptavidin binding, higher = more signal;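 also: signal reflects streptavidin binding to arrayed compounds as a control protein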
[7] = small-molecule binders of probe aInhba, primary screen, biochemical, small-molecule microarray, 635/667 nm fluorescence (AID 1148); details: higher = more signal;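 also: score merges 667nm spot fluorescence with signal-to-noise for antibody binding to printed compounds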
[8] = target: Torsin-1A (Homo sapiens) (UniProt O14656); test: torsin A binders from cell lysate, primary screen, small-molecule microarray, wild-type, 635/667 nm (AID 1149); details: COS7 hTOR1A-WT lysate, 635 nm fluorescence, higher = more signal
[9] = target: Torsin-1A (Homo sapiens) (UniProt O14656); test: small-molecule binders of mutant TOR1A in lysate, primary screen, cell lysate, small-molecule microarray, COS7 lysate, 635/667 nm fluorescence (AID 1150); details: COS7 hTOR1A mutant lysate, 635 nm fluorescence, higher = more signal;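 also: score pools 667 nm emission and signal to noise measuring lysate protein binding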
[10] = test system: Sonic hedgehog protein (Shh); test: small-molecule binders of Shh protein, primary screen, biochemical, small-molecule microarray, 635/667 nm fluorescence (AID 1151); details: small-molecule microarray binding, 635 nm fluorescence; higher = more signal;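 also: Shh protein binding to compounds spotted on small-molecule microarray slides; score combines spot fluorescence intensity with signal-to-noise across triplicate slides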

Sequence of Streptavidin (Streptomyces avidinii) (P22629 whole entry, looked up): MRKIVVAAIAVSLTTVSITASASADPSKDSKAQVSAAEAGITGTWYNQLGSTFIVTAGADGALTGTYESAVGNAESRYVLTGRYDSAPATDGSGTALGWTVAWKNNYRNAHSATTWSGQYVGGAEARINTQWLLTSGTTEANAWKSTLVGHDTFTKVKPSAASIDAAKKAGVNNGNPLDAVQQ
Sequence of Torsin-1A (Homo sapiens) (O14656 whole entry, looked up): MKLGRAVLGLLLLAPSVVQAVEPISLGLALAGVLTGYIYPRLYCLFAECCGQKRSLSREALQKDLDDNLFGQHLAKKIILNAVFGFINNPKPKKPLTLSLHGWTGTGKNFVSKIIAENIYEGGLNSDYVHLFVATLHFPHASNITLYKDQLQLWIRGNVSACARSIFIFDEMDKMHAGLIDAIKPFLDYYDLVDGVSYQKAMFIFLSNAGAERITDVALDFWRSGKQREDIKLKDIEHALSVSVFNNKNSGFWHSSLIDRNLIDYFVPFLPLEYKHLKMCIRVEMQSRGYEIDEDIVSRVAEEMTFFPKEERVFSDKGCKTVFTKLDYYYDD

COc1ccc(CCNC(=O)[C@@]2(C)c3ccccc3C(=O)N(c3ccc(C)cn3)[C@H]2c2ccc(CO)cc2)cc1
composite z-score [1]: -0.49 | z-score [2]: -0.998 (inactive) | z-score [3]: -0.604 (inactive) | z-score [4]: -0.0888 (inactive) | z-score [5]: -0.371 (inactive) | composite z-score [6]: -0.712 | composite z-score [7]: -0.183 | composite z-score [8]: -2.16 | composite z-score [9]: -1.44 | composite z-score [10]: -0.797

C=C(CCCC)/C(=C/C[C@H](OC(C)=O)c1ccc(OCCO)cc1)c1cnc2ccccc2c1
composite z-score [1]: 0.0824 | z-score [2]: -1.76 (inactive) | z-score [3]: -0.829 (inactive) | z-score [4]: 2.59 (inactive) | z-score [5]: 1.08 (inactive) | composite z-score [6]: 0.535 | composite z-score [7]: -0.0087 | composite z-score [8]: 1.27 | composite z-score [9]: 0.671 | composite z-score [10]: 1.8

CC1CC/C=C\[C@H]2OC34C=CCN(c5ccc6ccccc6c5)C(=O)[C@H]3N(CCO)C(=O)[C@@H]4C2C(=O)O1 (stereo not given in full)
composite z-score [1]: 0.451 | z-score [2]: -0.929 (inactive) | z-score [3]: 0.282 (inactive) | z-score [4]: -0.35 (inactive) | z-score [5]: 0.289 (inactive) | composite z-score [6]: -0.818 | composite z-score [7]: 0.0301 | composite z-score [8]: -1.34 | composite z-score [9]: 0.652 | composite z-score [10]: 0.0032

C[N+](C)(C)CCCC[C@@H]1NC(=O)[C@@H]2C[C@H](C(=O)NCCCCCN)[C@H](c3ccc(O)cc3)N2C1=O
composite z-score [1]: 0.557 | z-score [2]: -0.496 (inactive) | z-score [3]: -0.771 (inactive) | z-score [4]: 0.143 (inactive) | z-score [5]: -0.441 (inactive) | composite z-score [6]: 1.49 | composite z-score [7]: 0.491 | composite z-score [8]: 0.632 | composite z-score [9]: 0.659 | composite z-score [10]: 1.61

O=C1OCCC=C[C@H]2OC34C=CCN(Cn5nnc6ccccc65)C(=O)[C@H]3N(CCO)C(=O)[C@@H]4C12 (stereo not given in full)
composite z-score [1]: -0.83 | z-score [2]: -0.208 (inactive) | z-score [3]: -1.39 (inactive) | z-score [4]: -1.3 (inactive) | z-score [5]: -0.688 (inactive) | composite z-score [6]: -1.48 | composite z-score [7]: -0.251 | composite z-score [8]: -1.01 | composite z-score [9]: -1.32 | composite z-score [10]: -0.61

C=C(CCCC)C(=O)CC[C@H](OC(=O)c1cccnc1)c1ccc(OCCO)cc1
composite z-score [1]: 0.0366 | z-score [2]: -2.23 (inactive) | z-score [3]: 0.192 (inactive) | z-score [4]: 13.3 (active) | z-score [5]: 2.15 (inactive) | composite z-score [6]: -0.118 | composite z-score [7]: 0.0903 | composite z-score [8]: 0.471 | composite z-score [9]: 0.546 | composite z-score [10]: 0.381

O=C1[C@@]23C=C(Br)[C@H](C[C@@H]2COC3)[C@]12CO2
composite z-score [1]: -0.139 | z-score [2]: -0.38 (inactive) | z-score [3]: -0.00184 (inactive) | z-score [4]: 1.04 (inactive) | z-score [5]: 1.78 (inactive) | composite z-score [6]: -1.08 | composite z-score [7]: -0.204 | composite z-score [8]: -0.672 | composite z-score [9]: -0.666 | composite z-score [10]: -0.0003

CN1C(=O)C2C=CC(C(O)C=Cc3ccc([N+](=O)[O-])cc3)N(Nc3ccccc3)C2C1=O (stereo not given)
composite z-score [1]: 0.286 | z-score [2]: -0.143 (inactive) | z-score [3]: -0.585 (inactive) | z-score [4]: 0.426 (inactive) | z-score [5]: 0.528 (inactive) | composite z-score [6]: 1.16 | composite z-score [7]: 0.0497 | composite z-score [8]: 0.0394 | composite z-score [9]: -0.0071 | composite z-score [10]: 0.428

CC(C)CNC(=O)[C@@]1(Cc2ccccc2I)c2ccccc2C(=O)N(Cc2ccccc2C(F)(F)F)[C@H]1c1ccc(CO)cc1
composite z-score [1]: -0.0971 | z-score [2]: 0.0523 (inactive) | z-score [3]: 0.0415 (inactive) | z-score [4]: -0.295 (inactive) | z-score [5]: 1.04 (inactive) | composite z-score [6]: -0.198 | composite z-score [7]: -0.128 | composite z-score [8]: -0.177 | composite z-score [9]: -0.185 | composite z-score [10]: -0.197

O=C1C[C@@](C(=O)NCc2ccccc2)(c2ccc([N+](=O)[O-])cc2)[C@@H](c2ccc(CO)cc2)N1CC12CC3CC(CC(C3)C1)C2
composite z-score [1]: 0.38 | z-score [2]: -4.73 (inactive) | z-score [3]: 0.657 (inactive) | z-score [4]: 0.674 (inactive) | z-score [5]: -0.841 (inactive) | composite z-score [6]: -0.243 | composite z-score [7]: -0.189 | composite z-score [8]: 0.352 | composite z-score [9]: 0.368 | composite z-score [10]: 1.99

O=C(CS)NCCCCCNC(=O)[C@H]1C[C@H]2C(=O)NCC(=O)N2[C@H]1c1ccc(O)cc1
composite z-score [1]: -0.55 | z-score [2]: -0.173 (inactive) | z-score [3]: -0.196 (inactive) | z-score [4]: -1.49 (inactive) | z-score [5]: -0.684 (inactive) | composite z-score [6]: -1.11 | composite z-score [7]: -0.264 | composite z-score [8]: -0.518 | composite z-score [9]: 0.113 | composite z-score [10]: 0.0174

C=C(/C(=C/C[C@H](OC(C)=O)c1ccc(OCCO)cc1)c1cc(C(=O)OC)ccc1OC)C(C)C
composite z-score [1]: 0.269 | z-score [2]: -2.4 (inactive) | z-score [3]: -0.357 (inactive) | z-score [4]: 20.7 (active) | z-score [5]: -0.509 (inactive) | composite z-score [6]: 1.17 | composite z-score [7]: 0.0589 | composite z-score [8]: 0.287 | composite z-score [9]: 1.98 | composite z-score [10]: 1.41

COC(=O)c1c2oc(c1C(=O)OC)C(=O)N[C@@H](C(C)C)Cn1cc(nn1)C1(CCCCC1)NC(=O)N[C@H](CO)CC2
composite z-score [1]: 0.432 | z-score [2]: 0.24 (inactive) | z-score [3]: -0.377 (inactive) | z-score [4]: 2.08 (inactive) | z-score [5]: -0.178 (inactive) | composite z-score [6]: 0.177 | composite z-score [7]: -0.0477 | composite z-score [8]: 0.935 | composite z-score [9]: 0.48 | composite z-score [10]: 0.246

COc1ccc([Si](C)(C)[C@H]2[C@H](CCn3cc([C@H](O)c4ccccc4)nn3)O[C@@]3(C(=O)N(C)c4ccccc43)[C@@H]2C)cc1
composite z-score [1]: -0.319 | z-score [2]: -3.31 (inactive) | z-score [3]: -0.573 (inactive) | z-score [4]: 2.69 (inactive) | z-score [5]: -1.28 (inactive) | composite z-score [6]: -0.814 | composite z-score [7]: -0.0221 | composite z-score [8]: -0.71 | composite z-score [9]: -0.193 | composite z-score [10]: 1.36

COc1ccc([Si](C)(C)[C@H]2[C@H](CCO)O[C@@]3(C(=O)N(Cc4ccccc4)c4ccc(N5CCCCC5=O)cc43)[C@@H]2C)cc1
composite z-score [1]: 0.116 | z-score [2]: -7.68 (inactive) | z-score [3]: -1.98 (inactive) | z-score [4]: 4.22 (inactive) | z-score [5]: -1.16 (inactive) | composite z-score [6]: 0.381 | composite z-score [7]: -0.118 | composite z-score [8]: 0.23 | composite z-score [9]: 1.67 | composite z-score [10]: 0.929

COc1ccc(C#Cc2ccc3c(c2)[C@]2(C(=O)N3)[C@H](c3ccc(O)cc3)N3[C@H](c4ccccc4)[C@H](c4ccccc4)OC(=O)[C@H]3[C@@H]2C(=O)N2CCc3cc(OC)c(OC)cc3C2)cc1
composite z-score [1]: 0.636 | z-score [2]: -0.678 (inactive) | z-score [3]: -0.0604 (inactive) | z-score [4]: 0.155 (inactive) | z-score [5]: 0.102 (inactive) | composite z-score [6]: 1.13 | composite z-score [7]: -0.0521 | composite z-score [8]: 0.135 | composite z-score [9]: 0.0243 | composite z-score [10]: 1.78

CCCC[C@@H]1C[C@H]1[C@@H](NC(=O)c1cccnc1)c1ccc(Cl)cc1
composite z-score [1]: -0.769 | z-score [2]: -1.25 (inactive) | z-score [3]: -0.128 (inactive) | z-score [4]: -0.368 (inactive) | z-score [5]: 0.834 (inactive) | composite z-score [6]: -1.44 | composite z-score [7]: -0.335 | composite z-score [8]: -1.57 | composite z-score [9]: -0.419 | composite z-score [10]: -1.35

COC(=O)C(CC#Cc1ccc2c(c1)[C@]1(C(=O)N2)[C@H](c2ccccc2OCCO)N2[C@H](c3ccccc3)[C@H](c3ccccc3)OC(=O)[C@H]2[C@@H]1C(=O)O)C(=O)OC
composite z-score [1]: 0.231 | z-score [2]: -0.323 (inactive) | z-score [3]: -0.367 (inactive) | z-score [4]: -0.375 (inactive) | z-score [5]: 1.86 (inactive) | composite z-score [6]: 0.517 | composite z-score [7]: 0.29 | composite z-score [8]: 0.19 | composite z-score [9]: 1.14 | composite z-score [10]: 0.279

CCOC(=O)C1=CC[C@@H](c2ccccc2)N(S(=O)(=O)c2ccc(C)cc2)[C@H]1c1ccc(CC)cc1
composite z-score [1]: 0.074 | z-score [2]: -3.08 (inactive) | z-score [3]: 1.17 (inactive) | z-score [4]: 0.136 (inactive) | z-score [5]: 0.0268 (inactive) | composite z-score [6]: 1.13 | composite z-score [7]: 0.0018 | composite z-score [8]: 0.567 | composite z-score [9]: 0.359 | composite z-score [10]: -0.737

COC(=O)[C@@]1(Cc2ccccc2)[C@H]2c3cc(C(=O)N4CCCC4)n(Cc4c(CO)[nH]cc(C)c4=O)c3C[C@H]2CN1C(=O)c1ccccc1
composite z-score [1]: 0.652 | z-score [2]: 0.0519 (inactive) | z-score [3]: -0.0914 (inactive) | z-score [4]: 0.0109 (inactive) | z-score [5]: 0.473 (inactive) | composite z-score [6]: 1.01 | composite z-score [7]: -0.101 | composite z-score [8]: 0.4 | composite z-score [9]: 0.491 | composite z-score [10]: -0.547

CC[C@@H]1C=C(C(=O)O)[C@H](c2ccc(C)cc2)N1S(=O)(=O)c1ccc(C)cc1
composite z-score [1]: -0.412 | z-score [2]: -0.52 (inactive) | z-score [3]: -0.498 (inactive) | z-score [4]: -0.527 (inactive) | z-score [5]: 1.03 (inactive) | composite z-score [6]: 0.583 | composite z-score [7]: 0.0516 | composite z-score [8]: 0.063 | composite z-score [9]: 0.247 | composite z-score [10]: -0.103

O=C1[C@H]2C=C(Br)[C@H](C[C@@H]2OCCCCCCO)[C@@]12CO2
composite z-score [1]: 0.255 | z-score [2]: 0.993 (inactive) | z-score [3]: 0.41 (inactive) | z-score [4]: 0.577 (inactive) | z-score [5]: 1.71 (inactive) | composite z-score [6]: -0.29 | composite z-score [7]: -0.024 | composite z-score [8]: 0.36 | composite z-score [9]: 0.12 | composite z-score [10]: 0.129
